# Assay results taken from the supplement of paper PMC12282887.
# ± gives the standard deviation of the averaged measurements.
# Experiments:
# Experiment in all cases: promoter activity interaction Z-score (Lux/OD deviation from empty-vector control); higher = stronger promoter induction by the compound
# [1] = system: E. coli BW25113 acrABp lux reporter
# Procedure, shortened: (§1)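 E. coli BW25113 (wild type or marA, soxS or rob deletion) carrying low-copy luxCDABE promoter reporters grew in 40 µl LB Lennox in 384-well plates at 37°C. Each compound was tested at four 1:2 dilutions in biological duplicates. OD600 and luminescence were read every 30 min for 12 h. Areas were taken over 0–8 h (wild type) or 1–9 h (mutants), and wells below 10% of median growth area were removed. The score is the Z-transformed residual of growth-normalised luminescence fitted against the empty-vector control.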
# [2] = system: E. coli BW25113 micFp lux reporter
# Procedure, shortened: as §1
# [3] = system: E. coli BW25113 ompFp lux reporter
# Procedure, shortened: as §1
# [4] = system: E. coli BW25113 robp lux reporter
# Procedure, shortened: as §1
# [5] = system: E. coli BW25113 soxSp lux reporter
# Procedure, shortened: as §1
# [6] = system: E. coli BW25113 tolCp lux reporter
# Procedure, shortened: as §1
# [7] = 17.3 µg/ml, genetic background: wild type
# [8] = 17.3 µg/ml, genetic background: ΔmarA
# [9] = 17.3 µg/ml, genetic background: Δrob
# [10] = 17.3 µg/ml, genetic background: ΔsoxS
# [11] = 34.5 µg/ml, genetic background: wild type
# [12] = 34.5 µg/ml, genetic background: ΔmarA
# [13] = 34.5 µg/ml, genetic background: Δrob
# [14] = 34.5 µg/ml, genetic background: ΔsoxS
# [15] = 69.1 µg/ml, genetic background: wild type
# [16] = 69.1 µg/ml, genetic background: ΔmarA
# [17] = 69.1 µg/ml, genetic background: Δrob
# [18] = 69.1 µg/ml, genetic background: ΔsoxS
# [19] = 138.1 µg/ml, genetic background: wild type
# [20] = 138.1 µg/ml, genetic background: ΔmarA
# [21] = 138.1 µg/ml, genetic background: Δrob
# [22] = 138.1 µg/ml, genetic background: ΔsoxS
smiles,measurement,setting,value
O=C(O)c1ccccc1O [Salicylate],promoter activity interaction Z-score,[1]; [7],-0.103 ± 0.014
same,promoter activity interaction Z-score,[1]; [8],-0.589 ± 0.63
same,promoter activity interaction Z-score,[1]; [9],-0.226 ± 0.24
same,promoter activity interaction Z-score,[1]; [10],-0.152 ± 0.11
same,promoter activity interaction Z-score,[1]; [11],-0.242 ± 0.057
same,promoter activity interaction Z-score,[1]; [12],-0.128 ± 0.11
same,promoter activity interaction Z-score,[1]; [13],-0.178 ± 0.057
same,promoter activity interaction Z-score,[1]; [14],-0.392 ± 0.55
same,promoter activity interaction Z-score,[1]; [15],-0.168 ± 0.043
same,promoter activity interaction Z-score,[1]; [16],-0.559 ± 0.22
same,promoter activity interaction Z-score,[1]; [17],-0.327 ± 0.03
same,promoter activity interaction Z-score,[1]; [18],-0.194 ± 0.22
same,promoter activity interaction Z-score,[1]; [19],1.16 ± 0.76
same,promoter activity interaction Z-score,[1]; [20],0.299 ± 0.12
same,promoter activity interaction Z-score,[1]; [21],0.954 ± 0.4
same,promoter activity interaction Z-score,[1]; [22],1.34 ± 0.39
same,promoter activity interaction Z-score,[2]; [7],0.432 ± 0.15
same,promoter activity interaction Z-score,[2]; [8],-0.066 ± 0.12
same,promoter activity interaction Z-score,[2]; [9],0.521 ± 0.42
same,promoter activity interaction Z-score,[2]; [10],0.0126 ± 0.12
same,promoter activity interaction Z-score,[2]; [11],0.534 ± 0.39
same,promoter activity interaction Z-score,[2]; [12],-0.0684 ± 0.18
same,promoter activity interaction Z-score,[2]; [13],0.624 ± 0.05
same,promoter activity interaction Z-score,[2]; [14],0.176 ± 0.22
same,promoter activity interaction Z-score,[2]; [15],0.858 ± 0.46
same,promoter activity interaction Z-score,[2]; [16],0.0541 ± 0.076
same,promoter activity interaction Z-score,[2]; [17],1.4 ± 0.11
same,promoter activity interaction Z-score,[2]; [18],0.648 ± 0.042
same,promoter activity interaction Z-score,[2]; [19],3.02 ± 0.49
same,promoter activity interaction Z-score,[2]; [20],0.477 ± 0.32
same,promoter activity interaction Z-score,[2]; [21],4.91 ± 0.15
same,promoter activity interaction Z-score,[2]; [22],3.15 ± 0.65
same,promoter activity interaction Z-score,[3]; [7],-0.258 ± 0.037
same,promoter activity interaction Z-score,[3]; [8],-0.336 ± 0.23
same,promoter activity interaction Z-score,[3]; [9],-0.349 ± 0.016
same,promoter activity interaction Z-score,[3]; [10],-0.27 ± 0.18
same,promoter activity interaction Z-score,[3]; [11],-0.259 ± 0.41
same,promoter activity interaction Z-score,[3]; [12],-0.439 ± 0.33
same,promoter activity interaction Z-score,[3]; [13],-0.523 ± 0.35
same,promoter activity interaction Z-score,[3]; [14],0.344 ± 0.3
same,promoter activity interaction Z-score,[3]; [15],-0.272 ± 0.29
same,promoter activity interaction Z-score,[3]; [16],-0.133 ± 0.11
same,promoter activity interaction Z-score,[3]; [17],0.0991 ± 0.22
same,promoter activity interaction Z-score,[3]; [18],0.35 ± 0.33
same,promoter activity interaction Z-score,[3]; [19],0.5 ± 0.64
same,promoter activity interaction Z-score,[3]; [20],-0.462 ± 0.05
same,promoter activity interaction Z-score,[3]; [21],0.991 ± 0.12
same,promoter activity interaction Z-score,[3]; [22],0.357 ± 1.6
same,promoter activity interaction Z-score,[4]; [7],0.135 ± 0.21
same,promoter activity interaction Z-score,[4]; [8],-0.248 ± 0.33
same,promoter activity interaction Z-score,[4]; [9],-0.0314 ± 0.15
same,promoter activity interaction Z-score,[4]; [10],-0.476 ± 0.16
same,promoter activity interaction Z-score,[4]; [11],-0.293 ± 0.019
same,promoter activity interaction Z-score,[4]; [12],0.052 ± 0.1
same,promoter activity interaction Z-score,[4]; [13],-0.218 ± 0.033
same,promoter activity interaction Z-score,[4]; [14],0.365 ± 0.091
same,promoter activity interaction Z-score,[4]; [15],-0.0138 ± 0.24
same,promoter activity interaction Z-score,[4]; [16],-0.259 ± 0.74
same,promoter activity interaction Z-score,[4]; [17],0.387 ± 0.029
same,promoter activity interaction Z-score,[4]; [18],-0.512 ± 0.077
same,promoter activity interaction Z-score,[4]; [19],-0.0563 ± 0.13
same,promoter activity interaction Z-score,[4]; [20],-0.611 ± 0.22
same,promoter activity interaction Z-score,[4]; [21],0.693 ± 0.087
same,promoter activity interaction Z-score,[4]; [22],-0.616 ± 0.21
same,promoter activity interaction Z-score,[5]; [7],0.0635 ± 0.14
same,promoter activity interaction Z-score,[5]; [8],-0.172 ± 0.0058
same,promoter activity interaction Z-score,[5]; [9],-0.0541 ± 0.36
same,promoter activity interaction Z-score,[5]; [10],-0.237 ± 0.017
same,promoter activity interaction Z-score,[5]; [11],-0.0796 ± 0.076
same,promoter activity interaction Z-score,[5]; [12],-0.219 ± 0.049
same,promoter activity interaction Z-score,[5]; [13],-0.0336 ± 0.1
same,promoter activity interaction Z-score,[5]; [14],-0.0124 ± 0.14
same,promoter activity interaction Z-score,[5]; [15],-0.0424 ± 0.045
same,promoter activity interaction Z-score,[5]; [16],-0.126 ± 0.076
same,promoter activity interaction Z-score,[5]; [17],0.239 ± 0.18
same,promoter activity interaction Z-score,[5]; [18],0.207 ± 0.22
same,promoter activity interaction Z-score,[5]; [19],0.0689 ± 0.0036
same,promoter activity interaction Z-score,[5]; [20],0.491 ± 0.041
same,promoter activity interaction Z-score,[5]; [21],0.434 ± 0.012
same,promoter activity interaction Z-score,[5]; [22],0.177 ± 0.4
same,promoter activity interaction Z-score,[6]; [7],-0.0562 ± 0.66
same,promoter activity interaction Z-score,[6]; [8],-0.946 ± 0.55
same,promoter activity interaction Z-score,[6]; [9],0.0451 ± 0.3
same,promoter activity interaction Z-score,[6]; [10],0.372 ± 0.27
same,promoter activity interaction Z-score,[6]; [11],-0.65 ± 0.46
same,promoter activity interaction Z-score,[6]; [12],-0.0216 ± 0.48
same,promoter activity interaction Z-score,[6]; [13],-0.226 ± 0.041
same,promoter activity interaction Z-score,[6]; [14],0.227 ± 0.47
same,promoter activity interaction Z-score,[6]; [15],-0.276 ± 0.26
same,promoter activity interaction Z-score,[6]; [16],-0.251 ± 0.18
same,promoter activity interaction Z-score,[6]; [17],0.839 ± 0.021
same,promoter activity interaction Z-score,[6]; [18],0.668 ± 1.5
same,promoter activity interaction Z-score,[6]; [19],2.05 ± 1
same,promoter activity interaction Z-score,[6]; [20],-0.89 ± 0.018
same,promoter activity interaction Z-score,[6]; [21],1.38 ± 2
same,promoter activity interaction Z-score,[6]; [22],0.806 ± 0.32
